The text below walks through data of PubChem BioAssay (Tox21).

Values without a mark were called inactive. Results filed as inconclusive are left out. Calls of active or inactive are those of the source. Unless noted, calls follow the shape of the dose curve; as a rule, active = well fitted curve in the direction sought with a large enough effect in the repeat runs; inconclusive = weak or mixed curves; inactive = no such curve, though single readings can be large; an effect the other way counts as inactive or inconclusive.

The nature of experiment [1]: qHTS assay to identify small molecule agonists of the estrogen receptor alpha (ER-alpha) signaling pathway in the presence of an antagonist - cell viability counter screen (AID 1259386).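 Also: series mostly up to about 92 µM; cells exposed to compounds for 22 h at 37 °C before the viability read; nearly all actives have a fitted effect of over 30% in size.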 In a few lines: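 Cytotoxicity was measured in parallel with the ERE-luciferase agonist screen, in the same wells. The cells were VM7Luc4E2, which endogenously express ER-alpha, and treatment was with compounds plus 10.0nM ICI-182,780 for 22hr.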
Background: qHTS replaces the single test concentration by a dilution series.

The target in experiment [2] is Progesterone receptor (Homo sapiens) (UniProt P06401). Nature of the experiment: qHTS assay to identify small molecule agonists of the progesterone receptor (PR) signaling pathway (AID 1346784; calls by dose curve; also: nearly all actives have a fitted effect of over 30% in size). In outline: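 PR-UAS-bla HEK 293T cells (beta-lactamase reporter under UAS) in 2% charcoal-stripped FBS, dosed with 23 nL compound after 6 hr, incubated 16hr at 37C. LiveBLAzer B/G FRET substrate added, fluorescence read after 2 hours.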
Progesterone receptor (Homo sapiens), sequence (P06401 whole entry, looked up): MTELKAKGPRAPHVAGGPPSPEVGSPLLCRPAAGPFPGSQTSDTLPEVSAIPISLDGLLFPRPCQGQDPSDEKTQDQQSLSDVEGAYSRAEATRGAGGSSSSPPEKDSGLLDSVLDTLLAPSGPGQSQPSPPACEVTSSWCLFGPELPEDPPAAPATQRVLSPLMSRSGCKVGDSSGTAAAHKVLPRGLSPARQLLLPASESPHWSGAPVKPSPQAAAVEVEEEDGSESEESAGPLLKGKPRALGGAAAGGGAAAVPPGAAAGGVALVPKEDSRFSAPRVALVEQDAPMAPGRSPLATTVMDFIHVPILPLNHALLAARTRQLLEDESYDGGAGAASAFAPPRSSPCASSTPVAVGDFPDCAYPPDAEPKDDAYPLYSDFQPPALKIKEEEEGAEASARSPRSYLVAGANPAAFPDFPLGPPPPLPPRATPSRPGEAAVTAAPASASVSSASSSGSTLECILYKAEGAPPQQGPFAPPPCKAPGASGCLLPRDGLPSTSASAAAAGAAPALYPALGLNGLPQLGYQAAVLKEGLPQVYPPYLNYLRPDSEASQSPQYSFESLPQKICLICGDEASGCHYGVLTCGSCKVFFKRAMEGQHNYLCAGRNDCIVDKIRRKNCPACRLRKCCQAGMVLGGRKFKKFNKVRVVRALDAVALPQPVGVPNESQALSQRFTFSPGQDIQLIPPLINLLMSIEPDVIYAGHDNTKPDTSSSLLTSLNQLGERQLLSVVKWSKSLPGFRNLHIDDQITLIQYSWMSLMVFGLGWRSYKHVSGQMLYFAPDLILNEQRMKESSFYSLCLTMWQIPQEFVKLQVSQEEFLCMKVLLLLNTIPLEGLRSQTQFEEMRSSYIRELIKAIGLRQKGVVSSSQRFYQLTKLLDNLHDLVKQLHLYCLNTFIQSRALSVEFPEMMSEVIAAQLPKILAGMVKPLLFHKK

The nature of experiment [3]: qHTS assay to identify small molecule antagonists of the progesterone receptor (PR) signaling pathway - cell viability counter screen (AID 1346798). Also: series mostly up to about 92 µM; nearly all actives have a fitted effect of over 50% in size. In a few lines:
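PR-UAS-bla HEK293T cells, 3,000/well in 2% charcoal-stripped FBS medium, dosed with compounds plus R5020 agonist and incubated 16 h at 37C. Viability then measured in the same wells by CellTiter-Glo luminescence after 30 min at RT.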

Experiment [4] in a line: qHTS assay to identify small molecule agonists of the progesterone receptor (PR) signaling pathway - cell viability counter screen (AID 1346799; calls by dose curve; also: nearly all actives have a fitted effect of over 45% in size). In outline: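 Counter screen in the PR-UAS-bla HEK293T wells (2% charcoal-stripped FBS, 16 h compound exposure at 37 C) after the bla read. CellTiter-Glo added, 30 min at room temperature, luminescence read as cell viability.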

The nature of experiment [5]: qHTS assay to identify small molecule antagonists of the TGF-beta/Smad signaling pathway - cell viability counter screen (AID 1346824). Also: nearly all actives have a fitted effect of over 50% in size. In a few lines: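 SBE-bla HEK 293T cells, incubated overnight, then compound plus 0.25 ng/mL TGF-beta1 (stock added) for 5 hr at 37 C. Viability was read in the same wells by CellTiter-Glo luminescence after 30 min at room temperature.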

Experiment [6] can be described thus: qHTS assay to identify small molecule agonists of the TGF-beta/Smad signaling pathway - cell viability counter screen (AID 1346829). Also: top concentration of the series differs between compounds; nearly all actives have a fitted effect of over 45% in size. In a few lines:
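After overnight seating at 37 C and 5% CO2, reporter cells got compounds for 5 hr and FRET substrate for 2 hr; cell viability then came from CellTiter-Glo luminescence.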

The nature of experiment [7]: qHTS assay to identify small molecule agonists of the TGF-beta/Smad signaling pathway (AID 1346859; active = well fitted activation curve with a large enough effect in the signal ratio in the repeat runs, not every such curve was filed as active; the % refers to the signal ratio; also: series mostly up to about 77 µM). In a few lines:
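SBE-bla HEK293T cells plated overnight, then compound exposure for 5 h at 37 C. Beta-lactamase reporter read with LiveBLAzer B/G FRET substrate after 2 h at room temperature, fluorescence at 405 nm excitation, 460/530 nm emission.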

Experiment [8] deals with Thyrotropin-releasing hormone receptor (Homo sapiens) (UniProt P34981). Nature of the experiment: qHTS assay to identify small molecule antagonists of the thyrotropin-releasing hormone receptor (TRHR) signaling pathway (AID 1346877; active = well fitted inhibition curve with a large enough effect in the repeat runs, not every such curve was filed as active; also: series mostly up to about 51 µM). In a few lines: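 Antagonism is measured as suppression of the calcium response to 1 nM TRH in TRHR-HEK293 cells that have been dye-loaded for 2 h at 37 °C after overnight plating. Each compound is tested at 15 concentrations in triplicate.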
Thyrotropin-releasing hormone receptor (Homo sapiens), sequence (P34981 whole entry, looked up): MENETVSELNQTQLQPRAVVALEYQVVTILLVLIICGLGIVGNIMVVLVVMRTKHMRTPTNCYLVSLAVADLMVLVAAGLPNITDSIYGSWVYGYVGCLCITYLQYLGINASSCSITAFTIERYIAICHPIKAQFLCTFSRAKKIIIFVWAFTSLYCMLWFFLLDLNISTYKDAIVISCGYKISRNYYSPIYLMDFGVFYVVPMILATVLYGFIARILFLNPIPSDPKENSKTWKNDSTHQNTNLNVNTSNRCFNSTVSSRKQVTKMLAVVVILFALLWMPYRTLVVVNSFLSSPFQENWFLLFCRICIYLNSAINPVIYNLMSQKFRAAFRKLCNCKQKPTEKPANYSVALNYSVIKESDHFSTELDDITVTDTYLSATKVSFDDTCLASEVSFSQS

For experiment [9] the target is unchanged. Nature of the experiment: qHTS assay to identify small molecule agonists of the thyrotropin-releasing hormone receptor (TRHR) signaling pathway (AID 1346891; calls by dose curve; also: series mostly up to about 58 µM). In outline:
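HEK293 cells expressing TRHR plated 18 h at 37 C/5% CO2, calcium dye-loaded 2 h at 37 C, then compound added (agonist mode); kinetic calcium fluorescence read 3 min at 1 s intervals; 15 concentrations in triplicate.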

A short description of experiment [10]: Human pregnane X receptor (PXR) small molecule agonists, qHTS cell viability counter screen (AID 1346977). Also: nearly all actives have a fitted effect of over 50% in size. In outline:
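PXR-Luc HepG2 cells (2,000/well, 5% charcoal-stripped FBS) preincubated 5 hr, then exposed to compounds 24 hr at 37 C. Viability read in the same wells by CellTiter-Fluor fluorescence, reagent added at 23 hr, 1 hr incubation.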

Experiment [11] is described as follows: Caspase-3/7 induction in HepG2 cells by small molecules, qHTS assay (AID 1346978). Also: nearly all actives have a fitted effect of over 15% in size. In outline: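 Wild-type HepG2 cells, 2,000/well, settled 5 hr at 37 C and 5% CO2, then compound-treated for 17 hr; caspase-3/7 activity read by luminescent Caspase-Glo 3/7 after 30 min at room temperature.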
Experiment [12] is described as follows: Caspase-3/7 induction in CHO-K1 cells by small molecules, qHTS cell viability counter screen (AID 1346979). Also: nearly all actives have a fitted effect of over 35% in size. In a few lines:
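Wild-type CHO-K1 cells (1,500/well) treated with compound after 5 h plating; after 16 h at 37C, viability read as CellTiter-Fluor fluorescence following 1 h reagent incubation, in the same wells as the caspase read.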

Experiment [13] in a line: Caspase-3/7 induction in HepG2 cells by small molecules, qHTS cell viability counter screen (AID 1346981). Also: series mostly up to about 92 µM; nearly all actives have a fitted effect of over 30% in size. In outline:
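Cell viability is measured as a cytotoxicity counter screen alongside the Caspase-Glo 3/7 readout in identical wells. Wild-type HepG2 cells are treated with test compounds for 16 hr at 37 C before CellTiter-Fluor addition and a 1-hr incubation.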

Experiment [14] has as its target Nuclear receptor subfamily 1 group I member 2 (Homo sapiens) (UniProt O75469). Briefly: Human pregnane X receptor (PXR) small molecule agonists, qHTS assay (AID 1346982). Also: nearly all actives have a fitted effect of over 35% in size. Also: potency is read from the fitted curve at half-maximal effect. In outline: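 Cells: HepG2 stably carrying PXR-Luc. Medium held 5% charcoal-stripped FBS. Compounds in DMSO added after 5 hr plating, incubated 24 hr, then luminescence quantified with ONE-Glo.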

In experiment [15] the target is Acetylcholinesterase (Homo sapiens) (UniProt P22303). Nature of the experiment: Acetylcholinesterase (AChE) small molecule antagonists: colormetric cell-based qHTS assay (AID 1347395; calls by dose curve; also: nearly all actives have a fitted effect of over 30% in size). In outline: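 SH-SY5Y cells attached overnight, exposed to compound 30 min at 37 C, then given DTNB/acetylthiocholine; after 90 min at 37 C, colorimetric thiocholine read gives cellular AChE activity.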
Acetylcholinesterase (Homo sapiens), sequence (P22303 whole entry, looked up): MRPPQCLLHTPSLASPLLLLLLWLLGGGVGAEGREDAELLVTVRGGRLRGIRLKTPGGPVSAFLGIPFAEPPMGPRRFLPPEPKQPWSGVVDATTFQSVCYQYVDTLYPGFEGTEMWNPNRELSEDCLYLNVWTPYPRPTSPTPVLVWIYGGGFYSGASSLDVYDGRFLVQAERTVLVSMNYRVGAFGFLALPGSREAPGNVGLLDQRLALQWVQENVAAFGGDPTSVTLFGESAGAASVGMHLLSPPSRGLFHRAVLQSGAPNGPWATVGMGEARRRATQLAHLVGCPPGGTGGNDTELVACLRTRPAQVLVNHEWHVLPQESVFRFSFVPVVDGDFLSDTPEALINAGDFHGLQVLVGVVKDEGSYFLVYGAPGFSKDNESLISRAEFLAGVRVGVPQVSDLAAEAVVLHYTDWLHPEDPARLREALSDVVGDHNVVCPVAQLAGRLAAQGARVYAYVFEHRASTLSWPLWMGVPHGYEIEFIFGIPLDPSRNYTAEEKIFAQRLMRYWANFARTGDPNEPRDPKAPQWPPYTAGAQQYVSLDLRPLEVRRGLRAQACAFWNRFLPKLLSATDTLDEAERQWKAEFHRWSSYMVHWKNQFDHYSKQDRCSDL

Experiment [16] in a line: Caspase-3/7 induction in CHO-K1 cells by small molecules, qHTS assay (AID 1346980). Also: nearly all actives have a fitted effect of over 15% in size. In a few lines: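 Wild-type CHO-K1 cells exposed to compounds for 17hr at 37 C, 5% CO2. Caspase-3/7 activity then measured by Caspase-Glo 3/7 luminescence after 30min at room temperature.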
The target in experiment [17] is Nuclear receptor subfamily 1 group I member 2 (Rattus norvegicus) (UniProt Q9R1A7). Briefly: Rat pregnane X receptor (rPXR) activation by small molecules, qHTS assay (AID 1346983). Also: nearly all actives have a fitted effect of over 20% in size. Conditions: rPXR luciferase reporter cells, One-Glo luminescence, 24 h; max activation: hits give high values. In a few lines: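 Cell-based rPXR activation assay: rPXR cells, 2,000 per well, rested 5hr at 37 C, then exposed to compounds in DMSO for 24 hr at 37 C. Luciferase activity read by One-Glo luminescence after 30 min at room temperature.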
Nuclear receptor subfamily 1 group I member 2 (Rattus norvegicus), sequence (Q9R1A7 whole entry, looked up): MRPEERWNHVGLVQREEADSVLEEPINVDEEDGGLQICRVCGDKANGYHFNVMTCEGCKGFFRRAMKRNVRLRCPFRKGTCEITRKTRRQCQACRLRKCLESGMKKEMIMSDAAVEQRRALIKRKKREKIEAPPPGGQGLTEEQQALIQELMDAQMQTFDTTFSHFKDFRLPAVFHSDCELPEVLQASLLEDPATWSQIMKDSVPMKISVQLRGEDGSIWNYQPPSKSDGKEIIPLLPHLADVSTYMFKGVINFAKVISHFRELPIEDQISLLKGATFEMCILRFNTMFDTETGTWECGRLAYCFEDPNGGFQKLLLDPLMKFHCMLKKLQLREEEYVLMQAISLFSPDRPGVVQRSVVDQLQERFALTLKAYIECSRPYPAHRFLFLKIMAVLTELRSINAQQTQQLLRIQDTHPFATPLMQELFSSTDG

In experiment [18] the target is Progesterone receptor (Homo sapiens) (UniProt P06401). Nature of the experiment: qHTS assay to identify small molecule antagonists of the progesterone receptor (PR) signaling pathway (AID 1346795; active = well fitted inhibition curve with a large enough effect in the signal ratio in the repeat runs, not every such curve was filed as active; the % refers to the signal ratio). In a few lines: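 PR-UAS-bla HEK293T cells with beta-lactamase reporter under UAS control, in 2% charcoal-stripped FBS, treated with compounds plus 1 nM promegestone (R5020, final) for 16 hr at 37C. Read-out: FRET beta-lactamase substrate fluorescence after 2 hr at room temperature.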
% is scaled to controls: 0 for no effect and ±100 for the full control effect.

Nuclear receptor subfamily 1 group I member 2 (Homo sapiens), sequence (O75469 whole entry, looked up): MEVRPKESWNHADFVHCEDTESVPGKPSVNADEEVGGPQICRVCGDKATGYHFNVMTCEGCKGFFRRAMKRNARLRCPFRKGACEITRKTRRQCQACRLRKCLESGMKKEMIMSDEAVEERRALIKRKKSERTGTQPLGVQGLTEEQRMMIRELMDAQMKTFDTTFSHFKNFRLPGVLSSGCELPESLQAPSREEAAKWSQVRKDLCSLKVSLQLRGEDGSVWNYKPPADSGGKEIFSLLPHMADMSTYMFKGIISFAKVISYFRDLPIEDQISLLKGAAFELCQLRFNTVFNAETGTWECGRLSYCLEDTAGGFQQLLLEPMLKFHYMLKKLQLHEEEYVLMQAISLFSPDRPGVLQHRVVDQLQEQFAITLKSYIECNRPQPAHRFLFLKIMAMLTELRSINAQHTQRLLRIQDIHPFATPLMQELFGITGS

`CC1CCCCC1NC(=O)Nc1ccccc1` (stereo not drawn): the Potency result in experiment [1], in [2], in experiment [3], in experiment [4], in [5] and in experiment [10] was “inactive” in each case. For the same compound, the Potency result in [11], in experiment [12], in experiment [13] and in [15] was “inactive” each time. Besides, the compound was classed as inactive in experiment [6], in experiment [7], in experiment [8] and in [9]. Also, the Potency in experiment [14] is 24.3 µM (active).

Take `C[C@]12CC[C@H]3[C@@H](CCC4=CC(=O)CC[C@@]43C)[C@@H]1CC[C@@H]2C(=O)O`: the Potency entry in experiment [1], in experiment [2], in experiment [3], in experiment [4], in [5] and in experiment [10] was “inactive” each time. Further, the Potency entry in experiment [11], in experiment [13] and in experiment [15] was “inactive” in each case. The call in experiment [6] was inactive.

Take `COc1ncc(F)c2nc(S(=O)(=O)Nc3c(F)cccc3F)nn12`: the Potency entry in experiment [1], in experiment [2], in [3], in experiment [4], in experiment [5] and in experiment [10] was “inactive” throughout. Moreover, the Potency result in experiment [11], in experiment [12], in [16], in experiment [13], in experiment [14] and in experiment [15] was “inactive” in each case. Moreover, the call in experiment [6], in [7], in experiment [8] and in [9] was inactive.

As to `C[C@]12CC[C@H]3[C@@H](CC=C4C[C@@H](O)CC[C@@]43C)[C@@H]1CC[C@@H]2O`, the Potency entry in experiment [1], in [2], in experiment [3], in experiment [4], in experiment [5] and in experiment [10] was “inactive” in each case. Moreover, the Potency entry in experiment [11], in experiment [12], in experiment [16] and in experiment [13] was “inactive” in each case. For the same compound, the compound was called inactive in experiment [6] and in experiment [7]. Moreover, in [17], the max activation was -0.895%.

For the compound `CC(C)CC#N`, the Potency entry in [1], in [2], in experiment [3], in experiment [4], in [5] and in experiment [10] was “inactive” each time. Besides, the Potency result in experiment [11], in experiment [16], in [13] and in experiment [15] was “inactive” each time. Further, the call in experiment [6], in [7] and in experiment [8] was inactive.

On to `CCCCOC(=O)c1ccccc1C(=O)O`, for which the Potency result in experiment [1], in [2], in experiment [18], in [5], in experiment [10] and in [11] was “inactive” in each case. For the same compound, the Potency entry in [12], in experiment [16], in [13], in [14] and in experiment [15] was “inactive” in each case. The compound was classed as inactive in experiment [6] and in experiment [7].

On to `C#CCN1C(=O)COc2cc(F)c(N3C(=O)C4=C(CCCC4)C3=O)cc21`, for which the Potency result in experiment [1], in experiment [2], in experiment [18], in experiment [5], in experiment [10] and in experiment [11] was “inactive” throughout. Also, the Potency entry in experiment [16] and in experiment [15] was “inactive” in each case. Moreover, the compound was called inactive in [7], in experiment [8] and in experiment [9].

For the compound `COc1ccc(C(=O)N2CCCC2=O)cc1`, the Potency result in experiment [1], in [2], in experiment [3], in [4], in [5] and in experiment [10] was “inactive” each time. Also, the Potency entry in experiment [11], in experiment [12], in experiment [16] and in experiment [13] was “inactive” in each case. Also, the compound was classed as inactive in experiment [6], in experiment [7], in [8] and in experiment [9].

On to `C=C(C)CN(CC)c1c([N+](=O)[O-])cc(C(F)(F)F)cc1[N+](=O)[O-]`, for which the Potency entry in experiment [1], in experiment [2], in [3], in experiment [4], in [5] and in [10] was “inactive” throughout. The Potency result in experiment [11], in experiment [12], in experiment [16] and in [15] was “inactive” throughout. The compound was called inactive in experiment [6], in experiment [7] and in experiment [8]. Besides, the Potency in [14] was 27.3 µM (active).

In the case of `NC(=O)O`, the Potency entry in experiment [1], in experiment [2], in experiment [3], in experiment [4], in experiment [5] and in experiment [10] was “inactive” in each case. Also, the Potency entry in experiment [11], in experiment [12], in experiment [16] and in experiment [15] was “inactive” each time. For the same compound, the compound was classed as inactive in experiment [6], in experiment [7], in experiment [8] and in experiment [9].
